Over roughly 33,000 sequences, “E-score (-0.5 to 0.5)” has its median near -0.053; the highest 2% begin near 0.37. The sample holds the highest values, similar sequences and a random draw of the others, so the mix is not that of the screen.
target: Hap1 (UniProt P0CE41); assay: PBM E-score (8-mer binding enrichment) (E-score (-0.5 to 0.5)); higher = stronger / more preferred TF binding; conditions: protein concentration: 200 nM; construct: GST-DNA-binding domain
Procedure: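 Universal 'all 10-mer' protein binding microarrays (Agilent AMADID 015681) probed with GST-tagged S. cerevisiae TFs (full-length or DBD) made by in vitro transcription/translation (PURExpress), about 100-200 nM. Bound TF was detected with fluorescent anti-GST. Each ungapped 8-mer (which stands for itself and its reverse complement) is scored by the PBM enrichment score (E-score), a modified Wilcoxon-Mann-Whitney statistic from -0.5 to +0.5, computed with the Universal PBM Analysis Suite. Scale: above 0.35 generally sequence-specific binding.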

UniProt P0CE41, sequence (P0CE41 whole entry, the tested form may be a part): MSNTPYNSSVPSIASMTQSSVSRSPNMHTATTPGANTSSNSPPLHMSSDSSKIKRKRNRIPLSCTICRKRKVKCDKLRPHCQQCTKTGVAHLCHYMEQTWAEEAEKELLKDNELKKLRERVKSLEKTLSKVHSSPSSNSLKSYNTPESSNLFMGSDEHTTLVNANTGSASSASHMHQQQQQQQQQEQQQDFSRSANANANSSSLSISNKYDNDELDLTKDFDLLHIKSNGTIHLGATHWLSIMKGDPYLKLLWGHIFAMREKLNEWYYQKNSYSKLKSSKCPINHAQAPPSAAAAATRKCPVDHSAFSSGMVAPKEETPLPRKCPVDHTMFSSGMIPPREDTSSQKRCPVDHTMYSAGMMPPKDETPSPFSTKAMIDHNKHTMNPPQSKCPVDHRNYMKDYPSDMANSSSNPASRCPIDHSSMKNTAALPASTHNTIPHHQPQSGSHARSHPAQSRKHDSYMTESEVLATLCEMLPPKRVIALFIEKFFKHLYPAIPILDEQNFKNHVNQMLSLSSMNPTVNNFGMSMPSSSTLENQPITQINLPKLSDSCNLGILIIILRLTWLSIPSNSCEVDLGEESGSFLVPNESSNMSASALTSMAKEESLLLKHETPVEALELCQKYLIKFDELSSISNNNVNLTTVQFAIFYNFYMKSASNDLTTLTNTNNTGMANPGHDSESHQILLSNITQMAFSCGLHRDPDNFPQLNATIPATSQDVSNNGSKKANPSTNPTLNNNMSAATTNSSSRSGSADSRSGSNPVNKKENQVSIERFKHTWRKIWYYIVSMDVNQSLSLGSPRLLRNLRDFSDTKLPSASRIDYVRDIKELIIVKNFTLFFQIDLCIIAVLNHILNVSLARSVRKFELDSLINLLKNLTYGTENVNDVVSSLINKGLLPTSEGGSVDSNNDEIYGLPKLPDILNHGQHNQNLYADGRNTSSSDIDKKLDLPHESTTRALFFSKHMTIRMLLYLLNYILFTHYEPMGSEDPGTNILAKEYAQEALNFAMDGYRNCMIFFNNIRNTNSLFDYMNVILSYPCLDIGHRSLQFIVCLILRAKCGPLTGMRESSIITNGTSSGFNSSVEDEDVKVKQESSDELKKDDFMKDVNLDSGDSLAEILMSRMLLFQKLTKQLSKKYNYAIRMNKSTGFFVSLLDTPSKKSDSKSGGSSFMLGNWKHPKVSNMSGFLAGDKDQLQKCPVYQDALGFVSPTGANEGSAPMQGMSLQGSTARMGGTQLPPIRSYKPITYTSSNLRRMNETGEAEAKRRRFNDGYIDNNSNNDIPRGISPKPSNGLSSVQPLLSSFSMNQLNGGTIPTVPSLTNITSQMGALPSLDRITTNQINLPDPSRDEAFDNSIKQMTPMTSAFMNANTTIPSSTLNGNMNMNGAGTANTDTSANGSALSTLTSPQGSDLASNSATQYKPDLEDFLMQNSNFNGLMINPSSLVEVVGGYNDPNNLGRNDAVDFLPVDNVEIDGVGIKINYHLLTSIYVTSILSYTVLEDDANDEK

Sequence	PBM E-score
CATCCAGG	-0.183
CGCCGAAG	0.359
CCACCTTA	-0.00422
GAGTCCGA	0.35
CCCGGCAG	0.21
AAAGCCCG	0.374
AAAACCGC	0.109
CCTCCGAG	0.335
TAACCCGA	0.355
AAAAGGAA	0.0913
GAGTCGCC	-0.0011
CCGCCCGG	0.411
GTCCTTCA	-0.162
CCATTCAA	-0.16
GCCTTTTA	-0.0799
ATCCGAAC	0.355
GGAAAACA	0.139
ACTCGGAT	0.311
CACCGGCC	0.313
AGCCCGCC	0.184
CATCCGTA	0.2
GCCGGAGA	0.372
CTCCAGAG	-0.0749
ATCTGCCG	0.318
ATCACCGA	0.417

Sequence	PBM E-score
GCACCGGA	0.353
CTTCCCAA	-0.197
CTCCGTTA	0.367
GCTCCTAC	-0.0888
AAGCCCGC	0.337
AAATCCGA	0.457
CACCCCAC	-0.026
ATCGTCCA	-0.0714
GTCCGGGA	0.38
AGCCGGCA	0.334
ATGAAGTG	-0.133
AGTGCCAT	-0.0559
CCACTGAG	-0.235
CACCGGTA	0.376
AGAGTAGA	0.0496
AACACCCT	-0.0622
ACGAAATC	0.0404
AGTCCGGC	0.389
CCAGACGA	-0.0873
TATATTGA	0.0255
AATCCGGT	0.418
CGCACACA	-0.0394
AGTCGGTA	0.0714
TTGCGCAA	-0.00107
ACGGACCG	0.328

Sequence	PBM E-score
AGTCCGCA	0.293
CAACCGGA	0.316
CAGCGCGC	0.057
ACGTCCGC	0.357
CGGATACA	0.385
ATCCGGGG	0.399
ATGGGTCA	-0.27
ACCGGTAT	0.424
ACCCCCGG	0.368
CCGAGCGA	0.36
CCTGTGGA	-0.336
CGTGGTTA	-0.251
CCACCGGG	0.34
CCCGTCTA	-0.0612
AGGCCGTA	0.0497
GGGACCGA	0.329
CCCGGCTA	0.344
ATAGTAGC	0.0136
CACGCCGA	0.169
AAGTTAGG	-0.0844
AGACACTC	-0.185
GTCACGGA	0.371
ATCGTCCG	0.379
TAGACACA	-0.156
CCGGACTA	0.404

Sequence	PBM E-score
CATTGAAA	-0.0176
GCGTCCGA	0.305
AGTAGTAC	0.105
AGGAATTA	0.17
AAATAACC	0.0225
CGGAGGAG	0.284
ACCTCGAA	-0.135
GACCGGGA	0.329
ATATCGGG	0.436
TCCGAACA	0.381
GAAGGTCC	0.0808
CACCGGTG	0.24
CATGGACA	-0.324
ATCGCCCG	0.372
TAGCATAA	-0.0142
AGACCGAA	0.281
GGGATCTA	0.134
CAGTAGGC	-0.174
AACCCCCA	-0.217
CTTCCCGA	0.143
AGTCAAAG	-0.13
GGACCGCA	0.186
CTCCGGGC	0.341
CGGGCCCA	0.26
AAATTCCC	0.145

Sequence	PBM E-score
TAAGCCGA	0.382
AACCAGCG	0.0362
AACTGAAT	-0.215
CGGATACC	0.218
CCCGATAA	0.417
CTCCCCGA	0.247
GGTGATAA	0.378
CGTTCGGC	0.291
GGAAACCA	-0.0131
CTTGGTAC	-0.213
CGCCTACC	-0.0452
ATTGTCCG	0.396
TCGGACGA	0.414
ATCGGCGC	0.343
CCCGATGA	0.285
CCTTGAAC	-0.1
TGACTCAA	-0.251
AAACGTCG	0.00491
CACGGACC	0.341
CTATCCGC	0.257
GAGGGAGC	-0.175
ACTAAGCC	0.094
CCCCGACG	0.379
GACGGTAC	0.142
CATGTCCC	-0.054

Sequence	PBM E-score
ACCGGTCG	0.289
AAGGGTCG	0.0795
GCATAGAC	-0.19
GGCTCCGA	0.221
CGCGATAG	0.2
AGTTTGTC	-0.117
ATTGCCGA	0.375
GTCCCGAC	0.243
AGTGGAAC	0.0266
CATAGCCA	-0.139
CCTATCAG	-0.147
CAGCCCTA	-0.0376
CGGACCAG	0.304
CAGTTTCA	-0.241
CATCGGCG	0.264
GCCAGAGA	-0.227
AACCGATT	0.263
CTCGGGAC	0.263
AATAGCAT	-0.0964
CGACGGAG	0.287
CGGAATTC	0.319
ACGCAGAA	-0.0372
ATCCGAAA	0.389
CGTTTTAA	-0.0609
CCGAGAGA	0.309

Sequence	PBM E-score
GCGGAAAC	0.24
CAGACCAG	0.0149
CAGGCCGG	0.166
CTACCGAG	0.139
GGCCGTTA	0.333
ACCCCGAT	0.416
ATCCGAAG	0.326
AGTTAGGC	-0.113
CCGCGGTA	0.303
CCTGGTGC	-0.0907
ATCGAATG	-0.076
CCGGACGG	0.444
ATGACCGG	0.276
ACGGGGAG	-0.0069
ATTCCGGG	0.374
TCGGATAA	0.374
GCAAGAGC	-0.151
TCACCGCA	0.0366
GCCCCGAA	0.333
CTAAATCC	0.386
GTGCCGTA	0.1
TCACGGAA	0.329

Reference: the supplement of paper PMC3334620
